# Source: article PMC5540273 (PLoS ONE, 2017)
# Legend:
# Details in all cases: concentration: 1 μM, replicates: in singlicate; n = 1
# [1] = tested on: RIOK1
# [2] = tested on: RIOK2
# [3] = tested on: RIOK3
# [4] = tested on: RIPK1
# [5] = tested on: RIPK2
# [6] = tested on: RIPK4
# [7] = tested on: RIPK5
# [8] = tested on: ROCK1
# [9] = tested on: ROCK2
# [10] = tested on: ROS1
# 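Further: KINOMEscan kinase panel screen.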
SMILES,%Inh [1] [%],%Inh [2] [%],%Inh [3] [%],%Inh [4] [%],%Inh [5] [%],%Inh [6] [%],%Inh [7] [%],%Inh [8] [%],%Inh [9] [%],%Inh [10] [%]
Cc1ccc(NC(=O)c2ccnc(N3CCCCC3)c2)cc1-c1ccc(C(=O)NCC2CC2)cc1 [GW775610],50,0,35,43,0,36,0,25,7,10
Cc1ccc(O)cc1Nc1ccnc2ccc(C(C)(C)C)cc12 [GW856805],15,0,11,16,79,41,22,51,39,28
Cc1ccc(O)cc1Nc1ccnc2cc(-c3ccc(CN4CCCCC4)o3)ccc12 [GW557777],16,0,21,12,91,4,12,0,0,11
COC(=O)Nc1nc2ccc(Oc3ccc(CC(=O)Nc4cc(C(F)(F)F)ccc4F)cc3)cc2[nH]1 [GW680903],0,0,8,84,48,8,0,31,12,0
COc1cc(Nc2nccc(N3CCC(NS(=O)(=O)c4ccc(NC(C)=O)cc4)CC3)n2)cc(OC)c1OC [GSK1379825],76,66,59,81,80,48,0,28,26,48
CC(C)NCC(Cc1ccccc1)NC(=O)c1cc(Br)c(-c2ccnc3[nH]ccc23)s1.Cl.Cl (stereo not drawn) [GSK1383281],72,84,60,0,0,15,9,99.6,99.6,46
CS(=O)(=O)c1cccc(CNc2nc(Nc3ccc4c(c3)CCC(=O)N4)ncc2C(F)(F)F)c1,62,0,59,0,2,17,0,0,0,31
CCn1cnc2c(NCc3ccccc3)ncnc21 [SKF-96418],0,0,0,0,0,13,28,56,16,0
CN(c1ccc(NC(=O)N2CCN(CCCN3CCOCC3)CC2)cc1)c1ccnc(Nc2ccc(CS(C)(=O)=O)cc2)n1.Cl [GW830899],80,0,82,4,17,100,0,0,0,5
